Results from PubChem BioAssay (Tox21).
Several values for one entry are separate records, joined by “and”; a condition that tells them apart may be missing. Equal values may be shown once. Results filed as inconclusive are left out. A call without a number means that no potency is given here. Where a structure was tested more than once in an assay, its records may differ in their call. Activity calls are given as the source filed them. Unless noted, calls follow the shape of the dose curve; as a rule, active = well fitted curve in the direction sought with a large enough effect in the repeat runs; inconclusive = weak or mixed curves; inactive = no such curve, though single readings can be large; an effect the other way counts as inactive or inconclusive.

Key:
[1] = qHTS assay to identify small molecule antagonists of the sonic hedgehog signaling (Shh) pathway (AID 1259369; calls by dose curve; also: nearly all actives have a fitted effect of over 45% in size; also: potency is read from the fitted curve at half-maximal effect)
Outline: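 Cells are plated and held 4hr at 37 C, compounds (DMSO) are pinned in, conditioned medium is added to stimulate the pathway, and after 24hr luciferase reagent is added for 30min before luminescence is read.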

[2] = target: Estrogen receptor beta (Homo sapiens) (UniProt Q92731); assay: qHTS assay to identify small molecule agonists of the estrogen receptor beta (ER-beta) signaling pathway (AID 1259377; active = well fitted activation curve with a large enough effect in the signal ratio in the repeat runs, not every such curve was filed as active; the % refers to the signal ratio)
Outline: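 ER-beta-UAS-bla HEK293T (GripTite) cells carrying a UAS-driven beta-lactamase reporter, in medium with 2% charcoal-stripped FBS, were exposed to compounds for 16 hr at 37C; LiveBLAzer B/G FRET substrate was then added and fluorescence read after 2 hours at room temperature.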

[3] = target: Estrogen receptor beta (Homo sapiens) (UniProt Q92731); assay: qHTS assay to identify small molecule antagonists of the estrogen receptor beta (ER-beta) signaling pathway (AID 1259378; active = well fitted inhibition curve with a large enough effect in the signal ratio in the repeat runs, not every such curve was filed as active; the % refers to the signal ratio)
Outline: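 ER-beta-UAS-bla HEK293T (GripTite) cells in 2% charcoal-stripped FBS medium were preincubated 6 hr at 37C, dosed with compound, then stimulated with 1 nM E2 (final) for 16 hr; beta-lactamase reporter read by B/G FRET fluorescence after 2 hr substrate loading.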

[4] = qHTS assay to identify small molecule agonists of the androgen receptor (AR) signaling pathway in the presence of an antagonist - cell viability counter screen (AID 1259379); also: nearly all actives have a fitted effect of over 25% in size; also: potency is read from the fitted curve at half-maximal effect
Outline: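 Cytotoxicity is assessed by CellTiter-Fluor in MDA-kb2 cells carrying an MMTV-driven luciferase reporter. Cells receive 3.0uM nilutamide plus compounds at 15 concentrations and incubate 16 hr at 37C without CO2 before fluorescence reading.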

[5] = qHTS assay to identify small molecule agonists of the estrogen receptor beta (ER-beta) signaling pathway - cell viability counter screen (AID 1259380); also: nearly all actives have a fitted effect of over 30% in size; also: potency is read from the fitted curve at half-maximal effect
Outline: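 Cytotoxicity is measured in parallel with the reporter screen: after 16 hr compound exposure at 37C and a 2 hr LiveBLAzer step, CellTiter-Glo is added to the same ER-beta-UAS-bla HEK293T wells and luminescence read after 30 min.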

[6] = qHTS assay to identify small molecule antagonists of the estrogen receptor beta (ER-beta) signaling pathway - cell viability counter screen (AID 1259382); also: nearly all actives have a fitted effect of over 55% in size; also: potency is read from the fitted curve at half-maximal effect
Outline: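 Cytotoxicity counter screen multiplexed with the beta-lactamase antagonist assay: GripTite HEK293T ER-beta-bla cells were treated 16 hr with test chemicals in the presence of 1nM 17-beta-estradiol, and viability was measured by CellTiter-Glo.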

[7] = target: Estrogen receptor (Homo sapiens) (UniProt P03372); assay: qHTS assay to identify small molecule agonists of the estrogen receptor alpha (ER-alpha) signaling pathway in the presence of an antagonist (AID 1259383; calls by dose curve; also: top concentration of the series differs between compounds; nearly all actives have a fitted effect of over 15% in size)
Outline: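 Agonist-mode confirmation in the presence of the ER antagonist ICI-182,780 at 10.0nM final. Breast-derived VM7Luc4E2 reporter cells were exposed to compounds for 22hr, and ERE-driven luciferase was quantified by luminescence.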

[8] = qHTS assay to identify small molecule agonists or antagonists of the thyroid stimulating hormone receptor (TSHR) signaling pathway - wild type cell line counter screen (AID 1259384; calls by dose curve)
Outline: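 Wild-type HEK293 cells were plated 18 h at 37 C/5% CO2, pin-dosed with compound plus Ro20-1724 medium, held 30 min at room temperature, then given cAMP-d2 and anti-cAMP-cryptate; fluorescence was read after 1 h. Fifteen concentrations, triplicate.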

[9] = qHTS assay to identify small molecule agonists of the estrogen receptor alpha (ER-alpha) signaling pathway in the presence of an antagonist - cell viability counter screen (AID 1259386);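 also: cells exposed to compounds for 22 h at 37 °C before the viability read; nearly all actives have a fitted effect of over 30% in size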; also: potency is read from the fitted curve at half-maximal effect
Outline: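 Cytotoxicity was measured in parallel with the ERE-luciferase agonist screen, in the same wells. The cells were VM7Luc4E2, which endogenously express ER-alpha, and treatment was with compounds plus 10.0nM ICI-182,780 for 22hr.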

[10] = target: Progesterone receptor (Homo sapiens) (UniProt P06401); assay: qHTS assay to identify small molecule agonists of the progesterone receptor (PR) signaling pathway (AID 1346784; calls by dose curve; also: nearly all actives have a fitted effect of over 30% in size)
Outline: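 PR-UAS-bla HEK 293T cells carrying a UAS-driven beta-lactamase reporter were seeded in medium with 2% charcoal-stripped FBS, preincubated 6 hr at 37C, then exposed to compounds in DMSO for 16 hr; agonism was read by LiveBLAzer B/G FRET fluorescence.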

[11] = target: Progesterone receptor (Homo sapiens) (UniProt P06401); assay: qHTS assay to identify small molecule antagonists of the progesterone receptor (PR) signaling pathway (AID 1346795; active = well fitted inhibition curve with a large enough effect in the signal ratio in the repeat runs, not every such curve was filed as active; the % refers to the signal ratio)
Outline: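 PR-UAS-bla HEK293T cells carrying a UAS-driven beta-lactamase reporter were plated in medium with 2% charcoal-stripped FBS and rested 6 hr at 37C. Compounds were added with 1 nM R5020 (final) for 16 hr, then FRET substrate loaded 2 hr at room temperature.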

[12] = qHTS assay to identify small molecule antagonists of the progesterone receptor (PR) signaling pathway - cell viability counter screen (AID 1346798); also: series mostly up to about 92 µM; nearly all actives have a fitted effect of over 50% in size
Outline: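 PR-UAS-bla HEK293T cells in medium with 2% charcoal-stripped FBS were treated with compounds plus R5020 for 16 hr at 37C. Cell viability was then read by CellTiter-Glo luminescence after 30 min at room temperature in the same wells.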

[13] = qHTS assay to identify small molecule agonists of the progesterone receptor (PR) signaling pathway - cell viability counter screen (AID 1346799; calls by dose curve; also: nearly all actives have a fitted effect of over 45% in size)
Outline: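 PR-UAS-bla HEK293T cells, 3,000 per well in medium with 2% charcoal-stripped FBS, were preincubated 6 hr at 37C, then exposed to compounds for 16 hr; viability was read as CellTiter-Glo luminescence after 30 min at room temperature.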

[14] = qHTS assay to identify small molecule antagonists of the TGF-beta/Smad signaling pathway - cell viability counter screen (AID 1346824); also: nearly all actives have a fitted effect of over 50% in size
Outline: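 SBE-bla HEK 293T cells were plated overnight at 37 C, then given compounds in DMSO plus TGF-beta1 (added as 0.25 ng/mL solution) for 5 hr. After the bla read, CellTiter-Glo was added to the same wells and luminescence read after 30 min at room temperature.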

[15] = qHTS assay to identify small molecule agonists of the TGF-beta/Smad signaling pathway - cell viability counter screen (AID 1346829); also: top concentration of the series differs between compounds; nearly all actives have a fitted effect of over 45% in size
Outline: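 HEK 293T SBE-bla line, 5 hr compound exposure at 37 C, multiplexed CellTiter-Glo viability read by luminescence.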

[16] = qHTS assay to identify small molecule agonists of the TGF-beta/Smad signaling pathway (AID 1346859; active = well fitted activation curve with a large enough effect in the signal ratio in the repeat runs, not every such curve was filed as active; the % refers to the signal ratio; also: series mostly up to about 77 µM)
Outline: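 HEK 293T cells stably carrying a beta-lactamase reporter driven by the Smad binding element were seeded overnight, exposed to DMSO-dissolved compounds for 5 hr at 37 C, 5% CO2, then loaded with FRET substrate for 2 hr at room temperature.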

[17] = target: Thyrotropin-releasing hormone receptor (Homo sapiens) (UniProt P34981); assay: qHTS assay to identify small molecule antagonists of the thyrotropin-releasing hormone receptor (TRHR) signaling pathway (AID 1346877; active = well fitted inhibition curve with a large enough effect in the repeat runs, not every such curve was filed as active; also: potency is read from the fitted curve at half-maximal effect)
Outline: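 Antagonism is measured as suppression of the calcium response to 1 nM TRH in TRHR-HEK293 cells that have been dye-loaded for 2 h at 37 °C after overnight plating. Each compound is tested at 15 concentrations in triplicate.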

[18] = target: Thyrotropin-releasing hormone receptor (Homo sapiens) (UniProt P34981); assay: qHTS assay to identify small molecule agonists of the thyrotropin-releasing hormone receptor (TRHR) signaling pathway (AID 1346891; calls by dose curve; also: series mostly up to about 58 µM)
Outline: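 TRHR-expressing HEK293 cells were plated 18 h at 37 °C/5% CO2, loaded with calcium dye 2 h at 37 °C, then given compound in DMSO; fluorescence was read kinetically for 3 min at 1 s intervals.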

[19] = target: Thyrotropin receptor (Homo sapiens) (UniProt P16473); assay: qHTS assay to identify small molecule antagonists of the thyroid stimulating hormone receptor (TSHR) signaling pathway (AID 1259385; calls by dose curve; also: nearly all actives have a fitted effect of over 20% in size)
Outline: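 TSHR-HEK293 cells were plated and held 18 h at 37C/5% CO2, then given compound plus Ro20-1724 and stimulated with TSH at 1.5 ng/mL final. After 30 min at room temperature, cAMP was detected with cAMP-d2/anti-cAMP-cryptate (1 h) by fluorescence.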

[20] = target: Androgen receptor (Homo sapiens) (UniProt P10275); assay: qHTS assay to identify small molecule agonists of the androgen receptor (AR) signaling pathway in the presence of an antagonist (AID 1259381; calls by dose curve; also: nearly all actives have a fitted effect of over 15% in size; also: potency is read from the fitted curve at half-maximal effect)
Outline: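 Agonist-mode confirmation screen: human MDA-kb2 cells stably expressing luciferase under an MMTV promoter bearing AR and GR response elements, co-treated with 3.0uM nilutamide (final). Luminescence measured after 16hr compound incubation.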

Chain of Progesterone receptor (Homo sapiens) (P06401 whole entry, looked up): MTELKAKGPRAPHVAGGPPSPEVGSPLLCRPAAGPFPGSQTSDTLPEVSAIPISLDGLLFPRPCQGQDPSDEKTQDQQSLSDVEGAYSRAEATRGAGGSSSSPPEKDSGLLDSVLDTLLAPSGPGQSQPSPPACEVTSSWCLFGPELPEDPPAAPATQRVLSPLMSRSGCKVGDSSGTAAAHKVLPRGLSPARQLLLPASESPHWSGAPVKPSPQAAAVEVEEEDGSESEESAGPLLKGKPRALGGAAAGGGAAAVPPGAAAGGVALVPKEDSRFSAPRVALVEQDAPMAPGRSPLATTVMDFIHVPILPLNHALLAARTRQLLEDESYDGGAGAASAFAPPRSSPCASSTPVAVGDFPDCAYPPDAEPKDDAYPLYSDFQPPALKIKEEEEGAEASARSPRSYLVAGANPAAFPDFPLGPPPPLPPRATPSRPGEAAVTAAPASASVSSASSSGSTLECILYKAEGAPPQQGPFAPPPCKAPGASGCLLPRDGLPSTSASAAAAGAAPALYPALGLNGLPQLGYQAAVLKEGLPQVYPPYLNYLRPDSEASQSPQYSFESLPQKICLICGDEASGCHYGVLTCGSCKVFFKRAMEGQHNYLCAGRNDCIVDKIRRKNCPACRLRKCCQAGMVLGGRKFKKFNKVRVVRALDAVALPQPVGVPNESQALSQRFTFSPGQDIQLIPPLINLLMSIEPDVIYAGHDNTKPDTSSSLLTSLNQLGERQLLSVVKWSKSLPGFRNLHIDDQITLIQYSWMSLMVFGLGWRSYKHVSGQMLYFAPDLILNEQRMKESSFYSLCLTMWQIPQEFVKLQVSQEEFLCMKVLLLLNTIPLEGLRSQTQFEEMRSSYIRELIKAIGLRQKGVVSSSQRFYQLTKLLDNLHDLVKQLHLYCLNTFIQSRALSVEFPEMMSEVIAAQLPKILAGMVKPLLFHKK
Chain of Thyrotropin-releasing hormone receptor (Homo sapiens) (P34981 whole entry, looked up): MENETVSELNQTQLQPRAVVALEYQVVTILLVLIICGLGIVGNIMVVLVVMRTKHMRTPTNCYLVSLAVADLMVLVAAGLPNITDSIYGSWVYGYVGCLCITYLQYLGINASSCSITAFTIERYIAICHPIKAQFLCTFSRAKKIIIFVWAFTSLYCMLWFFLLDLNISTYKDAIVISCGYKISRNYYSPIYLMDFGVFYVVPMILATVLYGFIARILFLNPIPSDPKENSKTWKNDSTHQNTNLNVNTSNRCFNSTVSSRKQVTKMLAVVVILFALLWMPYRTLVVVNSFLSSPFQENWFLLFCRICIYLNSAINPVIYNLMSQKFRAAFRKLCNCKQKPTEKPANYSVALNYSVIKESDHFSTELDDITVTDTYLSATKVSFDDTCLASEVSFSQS
Chain of Estrogen receptor beta (Homo sapiens) (Q92731 whole entry, looked up): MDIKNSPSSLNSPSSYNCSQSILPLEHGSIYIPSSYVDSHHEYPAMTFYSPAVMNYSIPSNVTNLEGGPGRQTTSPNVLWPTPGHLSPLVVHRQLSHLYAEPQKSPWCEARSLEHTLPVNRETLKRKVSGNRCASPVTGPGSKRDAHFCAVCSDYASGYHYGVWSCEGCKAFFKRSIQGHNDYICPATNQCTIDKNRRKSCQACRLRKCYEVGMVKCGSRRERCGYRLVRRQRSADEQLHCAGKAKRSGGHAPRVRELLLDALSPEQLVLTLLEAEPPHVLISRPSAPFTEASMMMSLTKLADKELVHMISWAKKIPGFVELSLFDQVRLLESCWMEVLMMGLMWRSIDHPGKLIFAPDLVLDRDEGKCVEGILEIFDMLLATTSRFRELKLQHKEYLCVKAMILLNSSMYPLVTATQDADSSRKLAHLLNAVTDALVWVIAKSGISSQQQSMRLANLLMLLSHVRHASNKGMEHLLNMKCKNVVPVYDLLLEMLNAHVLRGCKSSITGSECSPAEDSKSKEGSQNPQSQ
Chain of Thyrotropin receptor (Homo sapiens) (P16473 whole entry, looked up): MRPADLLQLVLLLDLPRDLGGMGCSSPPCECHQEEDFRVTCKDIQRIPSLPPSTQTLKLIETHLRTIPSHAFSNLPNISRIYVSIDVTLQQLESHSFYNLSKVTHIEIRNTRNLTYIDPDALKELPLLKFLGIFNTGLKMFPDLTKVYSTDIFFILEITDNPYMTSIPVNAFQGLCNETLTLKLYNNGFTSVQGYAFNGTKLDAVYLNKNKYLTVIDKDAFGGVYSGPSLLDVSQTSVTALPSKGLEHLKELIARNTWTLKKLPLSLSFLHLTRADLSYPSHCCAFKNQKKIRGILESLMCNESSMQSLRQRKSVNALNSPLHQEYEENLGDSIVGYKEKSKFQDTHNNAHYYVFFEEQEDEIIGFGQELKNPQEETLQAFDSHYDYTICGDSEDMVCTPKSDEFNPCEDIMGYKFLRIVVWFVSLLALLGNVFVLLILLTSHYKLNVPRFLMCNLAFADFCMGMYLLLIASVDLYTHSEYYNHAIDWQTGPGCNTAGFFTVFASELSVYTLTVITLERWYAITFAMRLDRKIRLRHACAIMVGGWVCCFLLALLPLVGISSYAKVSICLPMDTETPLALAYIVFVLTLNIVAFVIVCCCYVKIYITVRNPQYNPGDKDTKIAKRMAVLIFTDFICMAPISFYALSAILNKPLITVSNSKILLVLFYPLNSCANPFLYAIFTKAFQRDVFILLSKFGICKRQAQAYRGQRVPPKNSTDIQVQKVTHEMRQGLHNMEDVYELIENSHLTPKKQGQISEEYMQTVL
Chain of Estrogen receptor (Homo sapiens) (P03372 whole entry, looked up): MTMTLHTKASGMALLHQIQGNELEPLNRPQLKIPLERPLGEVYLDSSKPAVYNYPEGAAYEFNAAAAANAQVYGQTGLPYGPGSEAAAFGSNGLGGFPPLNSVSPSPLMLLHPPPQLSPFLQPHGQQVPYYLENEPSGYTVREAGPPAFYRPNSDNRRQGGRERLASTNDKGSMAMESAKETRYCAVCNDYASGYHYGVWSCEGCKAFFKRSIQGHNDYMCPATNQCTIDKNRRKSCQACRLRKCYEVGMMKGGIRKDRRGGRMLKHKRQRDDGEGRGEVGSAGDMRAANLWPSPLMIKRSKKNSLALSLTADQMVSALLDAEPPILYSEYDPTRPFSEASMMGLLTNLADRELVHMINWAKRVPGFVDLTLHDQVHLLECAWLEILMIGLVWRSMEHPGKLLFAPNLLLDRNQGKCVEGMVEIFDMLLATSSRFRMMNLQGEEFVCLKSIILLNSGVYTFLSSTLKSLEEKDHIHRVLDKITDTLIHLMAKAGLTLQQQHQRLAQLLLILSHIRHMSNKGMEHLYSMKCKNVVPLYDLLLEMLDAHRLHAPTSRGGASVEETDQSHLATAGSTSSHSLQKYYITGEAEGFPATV
Chain of Androgen receptor (Homo sapiens) (P10275 whole entry, looked up): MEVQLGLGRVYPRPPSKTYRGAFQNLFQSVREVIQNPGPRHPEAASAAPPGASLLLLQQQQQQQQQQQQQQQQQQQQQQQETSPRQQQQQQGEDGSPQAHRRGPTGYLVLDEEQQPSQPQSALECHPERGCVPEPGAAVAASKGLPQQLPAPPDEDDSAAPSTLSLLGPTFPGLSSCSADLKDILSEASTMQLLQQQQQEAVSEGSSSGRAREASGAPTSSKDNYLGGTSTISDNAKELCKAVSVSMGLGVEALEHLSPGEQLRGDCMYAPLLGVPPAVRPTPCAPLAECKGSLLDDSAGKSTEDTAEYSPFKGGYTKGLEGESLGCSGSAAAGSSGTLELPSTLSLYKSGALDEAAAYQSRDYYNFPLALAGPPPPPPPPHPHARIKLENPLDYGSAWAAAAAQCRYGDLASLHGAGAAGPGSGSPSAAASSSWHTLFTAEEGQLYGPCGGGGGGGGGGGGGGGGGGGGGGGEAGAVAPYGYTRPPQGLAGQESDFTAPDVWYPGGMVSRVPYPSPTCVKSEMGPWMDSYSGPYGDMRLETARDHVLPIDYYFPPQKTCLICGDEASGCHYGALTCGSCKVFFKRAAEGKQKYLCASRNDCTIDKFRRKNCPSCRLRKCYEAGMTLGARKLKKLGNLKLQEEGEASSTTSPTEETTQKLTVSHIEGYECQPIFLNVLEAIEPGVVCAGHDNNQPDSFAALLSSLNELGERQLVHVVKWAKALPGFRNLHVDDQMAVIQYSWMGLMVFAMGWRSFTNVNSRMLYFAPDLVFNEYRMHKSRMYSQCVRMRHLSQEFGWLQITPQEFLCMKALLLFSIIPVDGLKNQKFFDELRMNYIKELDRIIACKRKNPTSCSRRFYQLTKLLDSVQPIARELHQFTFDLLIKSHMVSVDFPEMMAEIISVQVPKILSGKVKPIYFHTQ

Row | Compound | Potency [1] | outcome [2] | Potency [3] | Potency [4] | Potency [5] | Potency [6] | Potency [7] | Potency [8] | Potency [9] | Potency [10] | Potency [11] | Potency [12] | Potency [13] | Potency [14] | Potency [15] | outcome [16] | Potency [17] | Potency [18] | Potency [19] | Potency [20]
1 | CC(C)(C)c1cc(C(C)(C)C)c(O)c(C(C)(C)C)c1 | inactive | inactive | inactive | inactive | inactive and 48.6 µM (active) | inactive | inactive | inactive | inactive | inactive | inactive | inactive | inactive | inactive | inactive | inactive | inactive | inactive |  | 
2 | CCCCN(CCO)CCCC | inactive | inactive | inactive | inactive | inactive | inactive | inactive | inactive | inactive | inactive | inactive | inactive | inactive | inactive | inactive | inactive | inactive | inactive | inactive | 
3 | Nc1ccc(O)cc1 | 7.99 µM (active) and inactive | inactive | inactive | 56.6 µM (active) and inactive | inactive | 63.5 µM (active) and inactive | inactive | inactive | 31.8 µM (active) and inactive | inactive | inactive | inactive | inactive | inactive | inactive | inactive | inactive |  | inactive | 5.04 µM (active) and inactive
4 | COc1ccc(Cc2cnc(N)nc2N)cc1OC | inactive | inactive | inactive | inactive | inactive | inactive | inactive | inactive | inactive | inactive | inactive | inactive | inactive | inactive | inactive | inactive | inactive | inactive | inactive | inactive
5 | NC(=Nc1ccccc1)Nc1ccccc1 | 2.43 µM (active) | inactive | inactive | inactive | inactive | inactive | inactive | inactive | inactive | inactive |  | inactive | inactive | inactive | inactive | inactive | 10.1 µM (active) and inactive |  | inactive | 
6 | CC1COC(=O)O1 (stereo unspecified) | inactive | inactive | inactive | inactive | inactive | inactive | inactive | inactive | inactive | inactive |  | inactive | inactive | inactive | inactive | inactive | inactive |  | inactive | inactive
